Source: PubChem BioAssay (several laboratories)
CYP2C19 inhib: inhibitors of human CYP2C19; P33261; CYP2C19 Supersomes, luciferin-H EGE luminescence, 30 min; inhibition, % at 5 µM; 96,000 tested, 21% active;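 active means CYP2C19 inhibition above a set limit at 5 µM in the primary screen, cut at about 50% in these data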
Target sequence (P33261 whole entry, looked up): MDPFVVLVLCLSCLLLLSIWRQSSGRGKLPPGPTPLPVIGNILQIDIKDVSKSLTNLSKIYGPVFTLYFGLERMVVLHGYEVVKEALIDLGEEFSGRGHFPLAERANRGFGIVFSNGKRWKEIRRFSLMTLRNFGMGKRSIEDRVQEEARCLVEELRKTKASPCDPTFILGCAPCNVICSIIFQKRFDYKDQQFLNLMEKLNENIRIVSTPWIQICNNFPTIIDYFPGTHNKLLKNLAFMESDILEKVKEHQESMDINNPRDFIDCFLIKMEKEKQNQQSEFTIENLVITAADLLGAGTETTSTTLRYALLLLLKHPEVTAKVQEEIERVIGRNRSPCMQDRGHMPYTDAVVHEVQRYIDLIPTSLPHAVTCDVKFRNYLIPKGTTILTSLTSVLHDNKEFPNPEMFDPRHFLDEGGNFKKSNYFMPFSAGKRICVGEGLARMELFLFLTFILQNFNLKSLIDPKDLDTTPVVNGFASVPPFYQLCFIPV
DAT uptake mod: changed human dopamine transporter uptake under cocaine IC80. Q01959. LLC-PK1 hDAT cells, [14C]-dopamine uptake with cocaine IC80; actives deviate in either direction. B-score at 10 µM. 110,000 tested, 1.3% active;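 active means Z score or B-score, a plate-position-corrected score, falls beyond the plate's 99.7% confidence bounds, in either direction; inactive means both scores lie inside the 99.7% bounds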
CYP2C9 act: increases human cytochrome P450 2C9 activity; P11712; recombinant CYP2C9, luciferin-H conversion, luminescence; stronger effect = higher value; factor 1 = untreated enzyme, 0 = blocked; activation factor at 5 µM; 96,000 tested, 1.4% active; AID 1024;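 active means activation factor of 2 or more for CYP2C9 at a 5 µM dose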
CYP2C9 inhib: inhibitors of human CYP2C9 | P11712 | CYP2C9 Supersomes, luciferin-H conversion, luminescence | inhibition, % at 5 µM | 96,000 tested, 20% active | AID 777;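 active means blocking of liver enzyme CYP2C9 beyond about 50% at 5 µM, limit read from the data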
D1 allo mod: D1 dopamine receptor (human) allosteric modulation; HEK293 D1, CRE-luciferase, dopamine EC30 potentiation; actives deviate in either direction; 58,000 tested, 5.9% active; AID 641; P21728; B-score at 10 µM;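 active means luminescence count or its row- and column-corrected plate score outside the 99.7% band of the plate's sample wells, on either side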
CYP2C19 activ: increases human CYP2C19 enzyme activity | recombinant CYP2C19, luciferin-H EGE luminescence; stronger effect = higher value; 0 = fully inhibited enzyme, 1 = untreated enzyme | activation factor at 5 µM | 96,000 tested, under 10 active | AID 1025;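 active means activation factor of at least 2 at 5 µM in the primary screen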
Large screens that a line does not name were inactive. Compounds with a hit are over-represented: about 28% of the library has one in this group of screens.

O=S1(=O)C=C(SCCN2CCCCC2)c2ccccc21	none
O=C(Cn1nnc(-c2ccncc2)n1)N1CCc2ccccc21	CYP2C9 inhib 70
C(=N\n1cnnc1)/c1ccccc1OCCOc1ccccc1	CYP2C19 inhib 78.2
Cc1cc(/C=c2/sc3nc4ccccc4n3c2=O)c(C)n1-c1ccccn1	D1 allo mod -6.8
Cc1ccc(C)c(NC(=O)CSc2nc3c(c(=O)n2C)SC(C)C3)c1 (configuration not stated)	CYP2C9 inhib 66
Cc1nc2ccccc2c(=O)n1NCc1cccs1	CYP2C19 inhib 75 (no result: D1 allo mod)
O=C(O)CC1Sc2ccccc2NC1=O (configuration not stated)	none
COc1ccc(Cl)cc1NC(=O)CCN1CCN(C)CC1	none (no result: D1 allo mod)
COc1ccc(-c2cc(C(F)(F)F)nc(NCc3ccco3)n2)cc1OC	none (no result: D1 allo mod)
CCSc1nnc(-c2cccc(S(=O)(=O)N(CC)CC)c2)n1Cc1ccccc1	CYP2C19 inhib 90, CYP2C9 inhib 76
O=C(CSCC(=O)N1CCOCC1)Nc1ccccc1	CYP2C19 inhib 57
COc1ccc(Cl)cc1NC(=O)CSc1nncn1-c1cccnc1	CYP2C19 inhib 94
Cc1ccc(C(=O)N2CCN(c3ccccc3)CC2)cc1S(=O)(=O)N1CCCC1	CYP2C19 inhib 78, CYP2C9 inhib 84
Cc1ccc(-n2ccc(=O)c(-c3ccnc(SCc4cccc(Cl)c4)n3)n2)cc1	CYP2C9 inhib 56 (no result: D1 allo mod)
O=c1oc2ccccc2cc1-c1cn2cccnc2n1	CYP2C19 inhib 57.4
COC(=O)c1c(NC(=O)c2c(C)noc2C)sc2c1CCCCCC2	none
CCCC(O)(c1ccc(Cl)cc1)C(CN1CCOCC1)c1ccccc1 (configuration not stated)	DAT uptake mod -2.8 (no result: D1 allo mod)
O=C(Nc1nc2ccc(S(=O)(=O)N3CCCCC3)cc2s1)c1cccnc1	none (no result: D1 allo mod)
Cc1ccc(N2CC(C(=O)NCCC(C)C)CC2=O)cc1 (configuration not stated)	none (no result: CYP2C19 inhib, CYP2C9 act, CYP2C9 inhib, CYP2C19 activ)
Cc1ccc2c(n1)CC(C)(C)C/C2=N\O	none (no result: CYP2C19 inhib, CYP2C9 act, CYP2C9 inhib, D1 allo mod, CYP2C19 activ)
CCOC(=O)C1CCN(C(=O)c2sc3nc(C)nc(N4CCC(C)CC4)c3c2C)CC1	none (no result: CYP2C19 inhib, CYP2C9 act, CYP2C9 inhib, D1 allo mod, CYP2C19 activ)
O=C(CCN1C(=O)c2ccccc2C1=O)Nc1ccc2c(c1)OCCO2	none
Cc1cccc(N(CC(=O)NC2CCCCC2)C(=O)c2c(C)noc2C)c1	none (no result: D1 allo mod)
COc1cc(OC)c(C2CC(=O)N3CN(c4ccccc4C)CSC3=C2C#N)cc1OC (configuration not stated)	CYP2C9 inhib 86
CCCOc1ccc(Cn2c(C)nc([N+](=O)[O-])c2SCC(O)COC)cc1[N+](=O)[O-] (configuration not stated)	none (no result: D1 allo mod)
CCOC(=O)C1CCCN(C(=O)CC(C)c2ccccc2)C1 (configuration not stated)	CYP2C19 inhib 79, CYP2C9 inhib 84
CCOC(=O)c1ccc(NS(C)(=O)=O)cc1	none (no result: D1 allo mod)
O=C(CSc1nnc(-c2ccccc2Cl)o1)Nc1ccc2c(c1)OCCO2	none (no result: CYP2C19 inhib, CYP2C9 act, CYP2C9 inhib, D1 allo mod, CYP2C19 activ)
Cc1ccc(-c2noc(CCC(=O)Nc3ccc4c(c3)OCO4)n2)cc1	none
Fc1ccc(C2=Nn3c(nnc3-c3n[nH]c4c3CCC4)SC2)cc1	D1 allo mod -3
COC(=O)c1[nH]c2ccc(F)cc2c1NS(=O)(=O)c1ccc(OC)cc1OC	CYP2C19 inhib 56
CCOc1ccc(Cn2c(C)nc([N+](=O)[O-])c2SCC(O)CCl)cc1[N+](=O)[O-] (configuration not stated)	CYP2C19 inhib 76, CYP2C9 inhib 61 (no result: D1 allo mod)
Cc1noc(C)c1COC(=O)c1ccc2c(c1)OCCO2	none (no result: CYP2C19 inhib, CYP2C9 act, CYP2C9 inhib, D1 allo mod, CYP2C19 activ)
CC(C)CCOC(=O)C1C(c2ccccc2)C(C(=O)O)C1c1ccccc1 (configuration not stated)	CYP2C19 inhib 59.3 (no result: D1 allo mod)
Cc1onc(-c2ccccc2)c1C(=O)Nc1nc2c(s1)C(=O)CC(C)(C)C2	CYP2C9 inhib 54 (no result: D1 allo mod)
Cc1onc(-c2ccccc2Cl)c1C(=O)NCc1ccco1	CYP2C19 inhib 50.7 (no result: D1 allo mod)
O=c1cc(NC2CCCCC2)c2ccccc2o1	CYP2C19 inhib 60.2, CYP2C9 inhib 52.8 (no result: D1 allo mod)
CCOC(=O)c1cnc2ccc(OC)cc2c1Nc1ccc2c(c1)OCCO2	CYP2C9 inhib 96.4 (no result: D1 allo mod)
Cc1ccc(NC(=O)CSc2nnc(-c3ccccc3Br)o2)cc1C	CYP2C19 inhib 51, CYP2C9 inhib 73
CCOc1c(OC)ccc2c3c(c(=O)oc12)CCCC3	CYP2C19 inhib 75.9, CYP2C9 act 2.6 (no result: D1 allo mod)
COc1cccc(NC(=O)Cn2c(-c3cncs3)nc3ccccc32)c1	CYP2C19 inhib 76.1, CYP2C9 inhib 82.9 (no result: D1 allo mod)
Cc1ccc(Cn2nnc3c(=O)[nH]c(C4CCN(C(=O)c5cccs5)CC4)nc32)cc1	CYP2C9 inhib 72
Cc1ccc(S(=O)(=O)N(CC(=O)Nc2cccc(N(C)S(C)(=O)=O)c2)c2ccc(Cl)c(Cl)c2)cc1	CYP2C19 inhib 79.8, CYP2C9 inhib 100.1 (no result: D1 allo mod)
O=C(Cc1ccsc1-c1ccccc1)NO	none
Cc1cccc(N2CCN(C(=O)C34CC5CC(CC(C5)C3)C4)CC2)c1C	none
Cc1cc2ccccc2n1CCNC(=O)C1CCCC1	CYP2C19 inhib 94, CYP2C9 inhib 52 (no result: DAT uptake mod)
CCOC(=O)N1C2=NC(C(=O)OC)=C(C(=O)OC)[C@@H]3N(Cc4ccccc4)c4ccccc4[C@]23C[C@H]1C(=O)OC	none (no result: CYP2C19 inhib, CYP2C9 act, CYP2C9 inhib, D1 allo mod, CYP2C19 activ)
Cc1ccc(NC(=O)/C(=C\c2ccccc2)NC(=O)/C=C/c2ccccc2)cc1	none (no result: D1 allo mod)
COC(=O)c1cnn(-c2nc3c(C)cccc3s2)c1C	none (no result: D1 allo mod)
O=C(Oc1ccc2ccccc2c1Cl)N1CCCC1	CYP2C19 inhib 75 (no result: D1 allo mod)
C[C@H]1CC[C@@]2(O[C@H](CCO)C[C@H](O)[C@H]2O)O1	none (no result: CYP2C19 inhib, CYP2C9 act, CYP2C9 inhib, D1 allo mod, CYP2C19 activ)
CCOC(=O)c1cn2cccnc2n1	none (no result: D1 allo mod)
Cn1c(SCCS(=O)(=O)c2ccc(Cl)cc2)nnc1-c1ccccc1	none
CCOC(=O)CN(C(=O)CSc1nnc(CNc2ccc(F)cc2)o1)c1ccccc1	CYP2C19 inhib 59.4, CYP2C9 inhib 77.6
O=C(c1ccc(Cl)cc1Cl)N1CCC(c2nc3c(nnn3Cc3ccco3)c(=O)[nH]2)CC1	CYP2C9 inhib 59
Cc1ccc(-c2cc(C(=O)Nc3ccccc3C)c3ccccc3n2)o1	none (no result: CYP2C19 inhib, CYP2C9 act, CYP2C9 inhib, D1 allo mod, CYP2C19 activ)
